Screening results as filed in PubChem BioAssay.
ADAM10 inh: ADAM10 inhibition, QFRET primary screen; recombinant ADAM10, EDANS/DABCYL FRET peptide cleavage, 3 h; inhibition, % at 7 µM; 370,000 compounds, 0.62% hits;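 active = inhibition above a per-campaign cutoff equal to the mean of compounds falling between control-based bounds plus 3 SD, cut at about 20% in these data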
Pemphigus Ab inh: blocks pemphigus antibody binding to human desmoglein-3; 310,000 compounds, 0.48% hits; DSG3-coupled beads, scFv-anti-DSG3-GFP binding, flow cytometry; stronger effect = lower value; P32926; AID 588358; binding (percent of control), % at 10 µM;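 active = binding more than 3 SD below its plate's average and above zero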
Target sequence (P32926 whole entry, looked up): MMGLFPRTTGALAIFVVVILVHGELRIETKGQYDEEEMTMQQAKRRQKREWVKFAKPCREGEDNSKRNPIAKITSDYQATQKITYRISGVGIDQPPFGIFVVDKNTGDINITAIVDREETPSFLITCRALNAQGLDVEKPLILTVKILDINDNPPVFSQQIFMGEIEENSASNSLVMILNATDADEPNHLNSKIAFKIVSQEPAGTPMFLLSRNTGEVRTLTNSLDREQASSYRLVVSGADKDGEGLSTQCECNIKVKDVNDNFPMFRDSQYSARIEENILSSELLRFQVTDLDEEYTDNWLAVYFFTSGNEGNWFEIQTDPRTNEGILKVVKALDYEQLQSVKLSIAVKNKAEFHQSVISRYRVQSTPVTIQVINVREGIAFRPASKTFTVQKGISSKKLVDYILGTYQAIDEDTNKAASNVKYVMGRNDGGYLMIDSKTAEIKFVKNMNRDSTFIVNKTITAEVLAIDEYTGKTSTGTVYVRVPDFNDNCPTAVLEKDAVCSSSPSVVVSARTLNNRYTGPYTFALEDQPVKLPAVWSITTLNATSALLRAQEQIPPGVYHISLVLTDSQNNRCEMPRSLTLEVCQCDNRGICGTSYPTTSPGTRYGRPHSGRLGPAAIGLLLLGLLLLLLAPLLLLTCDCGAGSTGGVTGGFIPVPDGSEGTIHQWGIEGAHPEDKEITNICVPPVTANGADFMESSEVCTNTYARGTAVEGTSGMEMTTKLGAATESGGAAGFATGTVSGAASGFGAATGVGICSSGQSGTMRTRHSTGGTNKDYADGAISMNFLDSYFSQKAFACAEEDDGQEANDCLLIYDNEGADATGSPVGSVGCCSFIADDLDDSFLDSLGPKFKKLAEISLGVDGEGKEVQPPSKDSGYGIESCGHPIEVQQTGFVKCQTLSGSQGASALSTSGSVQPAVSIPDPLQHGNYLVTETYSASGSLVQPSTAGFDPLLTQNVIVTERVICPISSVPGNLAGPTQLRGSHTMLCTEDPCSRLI
rCAG binder: r(CAG) repeat RNA binding; TO-PRO-1 dye displacement fluorescence; inhibition, % at 3 µM; 370,000 compounds, 1.3% hits; AID 651821;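 active = inhibition above the plate cutoff, the mean of all test compounds on that plate plus 3 SD, cut at about 35% in these data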;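 also: higher means more dye released from RNA so lower well fluorescence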
ADAM17 inh: inhibitors of human ADAM17. P78536. recombinant ADAM17, EDANS/DABCYL FRET peptide cleavage. inhibition, % at 6.95 µM. 370,000 compounds, 0.83% hits. AID 720648;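 active = inhibition above the mean of compounds lying between control limits plus 3 SD, set per campaign, cut at about 8.5% in these data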
MPTP block: inhibitors of mitochondrial permeability transition pore; isolated mouse mitochondria, Ca2+ swelling absorbance, 30 min; inhibition, % at 10 µM; 360,000 compounds, 1.4% hits;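 active = inhibition of 50% or more, scaled per plate between neutral and stimulator controls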
KLK7 zymogen act: proKLK7 (human) activation, primary screen; P49862; purified proKLK7, EDANS-DABCYL substrate fluorescence; 100% is mature enzyme control, 0% vehicle; activation, % at 7 µM; 370,000 compounds, 0.9% hits; AID 652039;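 active = activation above the mean of all tested compounds plus 3 SD, computed per campaign excluding outliers beyond control limits, cut at about 13% in these data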
Rh123 counter: mitochondrial membrane potential, counter-screen; shares compounds with MPTP block; isolated mitochondria, Rhodamine 123 fluorescence; inhibition, % at 10 µM; 5,000 compounds, 78% hits; AID 624504; in the data active = inhibition above about 22%
MPTP swell DR: MPTP inhibition, dose response swelling confirmation; AID 651561; shares compounds with MPTP block; isolated mitochondria swelling, absorbance; IC50, µM; 780 compounds, 58% hits; in the data active = IC50 below about 20 µM
MPTP cs DR: active in counter-screen for permeability transition pore inhibitors. 780 compounds, 49% hits. IC50, µM. isolated mitochondria counterscreen, fluorescence read-out. AID 651564. shares compounds with MPTP block; in the data active = IC50 below about 80 µM
Of the large screens only hits and unclear results are named; the others gave an inactive call (follow-up assays come after a bar, where shown). This is a sample that favours compounds with a hit; in the whole collection about 4.7% have one here.

O=C(Nc1ncc(Cc2cccc(Cl)c2Cl)s1)c1ccc([N+](=O)[O-])cc1	none
Cc1ccc(C23CC4CC(CC(CN)(C4)C2)C3)cc1	MPTP block 80 | Rh123 counter inactive | MPTP swell DR 5 | MPTP cs DR 75
Nn1c(SCC(=O)Nc2ccc(S(=O)(=O)Nc3nccs3)cc2)nnc1-c1ccco1	none (no result: Pemphigus Ab inh, MPTP block)
CN(O)C(=O)Nc1ccc([N+](=O)[O-])cc1	MPTP block 82.9 | Rh123 counter 96.3
O=C(Nc1ccccc1)Nc1ncc([N+](=O)[O-])s1	MPTP block 88 | Rh123 counter 82
COc1ccc(C2c3ccccc3NC3C2C(=O)N(Cc2ccc(OC)cc2OC)[C@H]3Cc2ccccc2)cc1 (some centres undefined)	none (no result: Pemphigus Ab inh, MPTP block)
CC(=O)C(=Cc1cn(-c2ccccc2)nc1-c1ccccc1)C(C)=O	none
N#Cc1c(NCCN)nc(-c2ccco2)c2c1CCCC2	MPTP block 92 | Rh123 counter inactive | MPTP swell DR 13 | MPTP cs DR inactive
CCc1nc2c(cnn2-c2ccc(F)cc2)c(=O)n1-c1ccc(N2CCC(C)CC2)cc1	MPTP block 76 | Rh123 counter inactive | MPTP swell DR 7.3 | MPTP cs DR 21
CCN(CC)c1ccc(CNc2nc3ccccc3n2CCN2CCCCC2)cc1	MPTP block 64.1 | Rh123 counter 95.9
S=C(NCC1CCCO1)Nc1ccc(Cl)c(Cl)c1 (centres undefined)	MPTP block 60 | Rh123 counter 87
Cn1cc(-c2cccc3[nH]cc(-c4ccccc4)c23)c2ccccc21	none (no result: Pemphigus Ab inh, MPTP block)
CC(=O)N1CCN(c2ccc(N3CCN(C(C)=O)[C@H](C)C3)c(C)c2)[C@H](C)C1	none (no result: Pemphigus Ab inh, MPTP block)
COC(=O)[C@]12C[C@H](CC(=O)NCc3ccc(OC)c(OC)c3)C(=O)N(CCc3ccc(OC)c(OC)c3)C1=C[C@H](C1CCCC1)O[C@@H]2C	none (no result: Pemphigus Ab inh, MPTP block)
c1ccc(-c2nc(SCc3nc4ccccc4[nH]3)c3oc4ccccc4c3n2)cc1	MPTP block 50 | Rh123 counter 85
FC(F)Oc1ccc(NC(=S)NCC2COc3ccccc3O2)cc1 (centres undefined)	MPTP block 85.2 | Rh123 counter 98.1
O=C(Nc1ccc(N2CCOCC2)cc1)Nc1ccc(Cl)c(Cl)c1	MPTP block 93.2 | Rh123 counter 79.5
CCCCCCCCN1C(=O)[C@@H](CC(=O)NCc2cccc3ccccc23)C[C@@]2(C(=O)OC)C1=C[C@H](C(C)C)O[C@@H]2C1CC1	none (no result: Pemphigus Ab inh, MPTP block)
COc1cc2c(cc1OC)C(SC)=NC1(CCCC1)C2	none
CC1=NN(C(N)=S)C(=O)C1N=Nc1ccc(Cl)cc1Cl (centres undefined)	MPTP block 55 | Rh123 counter 83
Cc1ccc(S(=O)(=O)N2[C@@H](c3cccc(Cl)c3)C(C(=O)O)=CC[C@H]2c2ccc(Cl)cc2)cc1	none
O=c1c2ccccc2nc2n1CCC2	none
Cc1ccc(C(C)C)c(OCc2ccc(C(=O)N/N=C/c3ccc(C(=O)O)cc3)cc2)c1	none
CC(=O)NC(NC(=S)Nc1ccc(N=Nc2ccccc2)cc1)C(Cl)(Cl)Cl (centres undefined)	MPTP block 94.1 | Rh123 counter 61.6
O=C1CCC[C@@H]2Cc3nc4ccc(Cl)cc4cc3[C@@H]3CCN1[C@H]23	none
CC(C)(C)c1ccc(S(=O)(=O)N2CCC(c3nc4ccc(Cl)cc4[nH]3)CC2)cc1	MPTP block 94 | Rh123 counter 90
Cc1cccc2c1-c1sc(C(=O)Nc3cccc([N+](=O)[O-])c3C)cc1CO2	MPTP block 75.2 | Rh123 counter 67.7
O=C(CSc1nnc(NC(=O)c2ccc(F)cc2)s1)NCc1ccco1	none
COc1cc(NC(=S)Nc2ccc(OC(F)F)cc2)cc(OC)c1	MPTP block 80.0 | Rh123 counter 75.6
COc1ccccc1OCCNC(=O)Nc1ccc(Br)cc1	MPTP block 85 (no result: Pemphigus Ab inh) | Rh123 counter 82
CCNC(=S)NS(=O)(=O)c1ccc(C)cc1	none
COC(=O)[C@@]12C[C@@H](CC(=O)NCCC(C)C)C(=O)N(Cc3ccccc3)C1=CCC(C)(C)C2	none (no result: Pemphigus Ab inh)
O=C(Cc1cccs1)Nc1nc(-c2ccc(F)c(F)c2)cs1	none
CCCCCCCCCn1c2c(c(=N)c3c1CCC3)CCC2	MPTP block 84 (no result: ADAM10 inh, rCAG binder, ADAM17 inh, KLK7 zymogen act) | Rh123 counter 92
CC(CN(C)C)CN1c2ccccc2Sc2ccccc21 (centres undefined)	MPTP block 77 | Rh123 counter inactive | MPTP swell DR 7.1 | MPTP cs DR inactive
C=CCN=C1NC(CCc2ccccc2)C(C(=O)OC)=C(C)N1Cc1ccccc1C(F)(F)F (centres undefined)	none (no result: Pemphigus Ab inh, MPTP block)
C=CCN1C(=O)/C(=C\C(C)=C\c2ccccc2)SC1=S	none
Cc1cccc(NC(=O)NN(C(=O)c2ccccc2Cl)C(C)(C)C)c1	none (no result: Pemphigus Ab inh, MPTP block)
COc1cc(/C=C/c2sc3ccccc3[n+]2CCCS(=O)(=O)[O-])ccc1O	MPTP block 56.0 | Rh123 counter inactive
Cc1c(C2(O)CCCCC2)[nH]c2cc(C(F)(F)F)ccc12	none
C=CCN1C(=O)[C@@H](CC(=O)N2CCSCC2)[C@]2(C(=O)OCC)CCCCC/C=C/12	none (no result: Pemphigus Ab inh, MPTP block)
COc1ccc(NC(=O)NC23CC4(C)CC(C)(CC(C)(C4)C2)C3)cc1	MPTP block 97 | Rh123 counter 48
FC(F)(F)Sc1ccc(NC(=S)NCc2ccccc2)cc1	MPTP block 84.1 | Rh123 counter 73.3
c1ccc2c(Nc3nc(-c4ccncc4)nc4ccccc34)cccc2c1	none
CCOC(=O)CN1C(=O)S/C(=C/c2ccc(C)o2)C1=O	none
CCN1/C(=C\c2ccc3cc(C)ccc3[n+]2CC)Sc2cc(C)c(C)cc21	MPTP block 85.0 | Rh123 counter 85.0
CCOC(=O)c1cnc(SCC(=O)Nc2cc(OC)ccc2OC)nc1N	MPTP block 86 | Rh123 counter 69
CCN(CC)C(=O)c1oc2ccc(S(=O)(=O)N3CC(C)CC(C)C3)cc2c1C (centres undefined)	MPTP block 51 | Rh123 counter 75
Cc1cccc(NC(=O)NCCc2ccc(Cl)cc2)c1	none
